In the OligoGym collection:

Molecular target: NLRP9
Test: pooled miR-30 sensor sort-seq; sequence = guide strand
Conditions: shRNA
Further: reference of the scale not given here.

In order of falling sensor-assay potency score (higher = more potent):
1. TTGACTTAAACTTTCAAGGCAT  0.797
2. TTCTGTGTCAGAAGTATCCGGA  0.451
3. TATTGCTAGAACACTTAGGGAG  0.102
4. TTTTTTTGCAACAAACTGCTCA  0.0842
5. TAAATGTTGACAATGCTTCAGG  0.0203
6. TTTCACACAAGTACAGACCAAC  -0.447
7. TTGTTTAACGTACTTGTGCTTC  -0.694
8. TCTATAGACACATTCTAGCATC  -0.783
9. TTTACAAACAGGCTGAGCCAGC  -0.948
10. TTGTATTCCTCGTCAATCCAAG  -0.958
11. TTGTTGGTAATGAACATTGAGC  -1.13
12. TTGGTAATGAACATTGAGCAAA  -1.26

Molecular target: NMD3
Test: as above
Conditions: shRNA

In order of falling sensor-assay potency score (higher = more potent):
1. TTAGCCATTATCTTCATGCTGG  0.243
2. TTAACAAGTCTGATCTTGCTTA  0.213
3. TACTTAACAAGTCTGATCTTGC  0.186
4. TTTATATCTTGGACTATGCTGC  0.0732
5. TTGATTAATACCACATCTGGAA  -0.0213
6. TTCACTAAAATAATCAACGTAA  -0.261
7. TCGAATACACACACAAATCTGG  -0.268
8. TTTTTGAGCTTTTACATCCAGA  -0.415
9. TATCTTGAGAGATCAGTCTTTG  -0.699
10. TTGAAGGATAGCACCATTCATC  -0.92
11. TTAACTTTAAGTCTCTTAGAAT  -1.22
12. TTGATATCATTCCAGCACCTGC  -1.29

Molecular target: NMNAT2
Test: as above
Conditions: shRNA

In order of rising sensor-assay potency score (higher = more potent):
1. TTTATTTCTAAAGGAAACCTAA  -0.873
2. TAAAAGTATCCTAATACTCAGG  -0.84
3. TAGTCAAACACTGATACCCCAA  -0.77
4. TTTCCTTTGTTTCATTTCCTGG  -0.769
5. TTATATTAAATAGGAAACCTGT  -0.594
6. TCCAGCAATAGCATCATCCTGA  -0.521
7. TAACAGACTTTCTGGATGCTGC  -0.475
8. TAAAGAACATTGTCTTTGCTTT  -0.457
9. TTGGTGATGGGATTGAAGCTGC  -0.365
10. TTCTGTTAAATCAAGTTCCTTT  0.0856
11. TTTGCTTTCAGGTCCCACCTGG  0.293
12. TAGAAATCTACTTCTATGGCAC  0.539
